Where a chain is given by its changes, count along the chain named. Over roughly 5,800 sequences, “enrichment r” has its median near 0.68; the highest 2% begin near 11. This is one part of a sample in which the highest values are shown more often than they occur.
T1: UNK ZnF1-6 (called full-length) (human, UniProt Q9C0B0 30-357)
T1 sequence: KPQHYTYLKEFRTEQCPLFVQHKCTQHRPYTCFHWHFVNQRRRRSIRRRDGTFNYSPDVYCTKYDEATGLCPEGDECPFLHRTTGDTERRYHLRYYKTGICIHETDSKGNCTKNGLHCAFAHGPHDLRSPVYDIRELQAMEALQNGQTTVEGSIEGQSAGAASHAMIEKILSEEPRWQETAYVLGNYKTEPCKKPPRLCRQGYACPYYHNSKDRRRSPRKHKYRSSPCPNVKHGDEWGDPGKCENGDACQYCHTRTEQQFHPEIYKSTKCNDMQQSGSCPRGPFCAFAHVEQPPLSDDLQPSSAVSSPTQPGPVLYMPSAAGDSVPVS

B1: chr3:129431351:129431457:-|3pUTR|ENSG00000129071|unk|total|mutant (ssRNA)
RNA: GGGAGUUCUACAGUCCGACGAUCACUUCAAAAAAGCUUAAUUAAGUACAACCAACCACCUUUCCAGCCACCGAGAUUUUAAUCCGCCCAACCCGAAGCCCCGUGUGUGUGCUUUCUUAAUGUGUGUGCCAAUGGUGGAUCUUUCAACAGAGGAUUGAGCAUCA
B2: chr11:61873518:61873813:-|three_prime_utr|ENSG00000221968|control|control|control (ssRNA)
RNA: GGGAGUUCUACAGUCCGACGAUCCCCUCACAUGUGUAUUCAGCAGCCCUAUGGCCUUGGCUCUGGGCCUGAUGGGACAGGGGUAGAGGGAAGGUGAGCAUAGCACAUUUUCCUAGAGCGAGAAUUGGGGGAAAGCUGUUAUUUCAACAGAGGAUUGAGCAUCA
B3: chr1:225494445:225494546:-|3pUTR|ENSG00000154380|msi1|total|mutant (ssRNA)
RNA: GGGAGUUCUACAGUCCGACGAUCUUGGGUGUUCCCUCUUCUUAUUUUCUCUCUGCCCACCUUGACACAGUAACUUCCUCUUACCGUCAAGAUGAUGAUUAAGUGUUUAAUUUUUAUUCCAUUUUGUUCUGCAACACGUUCAGGCAACAGAGGAUUGAGCAUCA
B4: ENSG00000070961:be:win_5551|3pUTR|ENSG00000070961|bound_else_gene|NA|bound_elsewhere_windowed (ssRNA)
RNA: GGGAGUUCUACAGUCCGACGAUCAAUUGUACAUUUAUUCAUCAGGUAUUUAUAGUGAAUCAUACUGUAAAAAAGAGGUAGCAUGAUAUGCUGGAAAGCAUAUUAGACUAGGAGUCAAGACCUGGUUUCUAGUCUUGGUUUUGCCAACAGAGGAUUGAGCAUCA
B5: chr6:52791370:52791857:-|three_prime_utr|ENSG00000243955|control|control|control (ssRNA)
RNA: GGGAGUUCUACAGUCCGACGAUCGCUAAUGAACUCUUUCAAAUUAUAUGCUAAUUAAAUAAUACAACUCCUAUUCGCUGACUUAGUUAAAAUUGAUUUGUUUUCAUUAGGAUCUGAUGUGAAUUCAGAUUUCCAAUCUUCUCCCAACAGAGGAUUGAGCAUCA
B6: chr12:64147824:64147925:+|3pUTR|ENSG00000196935|unk|FALSE|unique (ssRNA)
RNA: GGGAGUUCUACAGUCCGACGAUCCAUCUCUGUGGUGUCUUUGUUCCUUUCCUUUCAUUCAUCACUACUUUCUCCUUGACAGCUAGCUUGCAUUAAAUAAUGUGAAACUUUUACCUUUAAAAUAUUUUUUUAUCUCACUUUCAUCAACAGAGGAUUGAGCAUCA
B7: chr16:18805221:18805325:-|3pUTR|ENSG00000157106|unk|FALSE|bound_elsewhere (ssRNA)
RNA: GGGAGUUCUACAGUCCGACGAUCAAGAAUUCUAUGUUCUGAAAUGCACACUUUUAGAAUGUUUUUCUUUGAAAACAGGCUAAUAGUUUUUUCUUUUUUUGACAAAGUUUCAGCUCCUCUUUAAAGUUAUUGUGUCAUUUUUCUCAACAGAGGAUUGAGCAUCA
B8: chr3:125228010:125228111:-|3pUTR|ENSG00000163848|msi1|FALSE|unique (ssRNA)
RNA: GGGAGUUCUACAGUCCGACGAUCAGUUCUCUUCAUAUUUCAUAACUACAUUUCAAUAAUUCUAAACUUUCUACAUUGAUUUUUAGAUACUUAUUUUUCAAGCUUGGUUUCUCAGCUGAUCAGAUGAAUUUAUUCAACUUCAAUCAACAGAGGAUUGAGCAUCA
B9: chr3:125228010:125228111:-|3pUTR|ENSG00000163848|msi1|total|mutant (ssRNA)
RNA: B8 RNA with U83C, A84C
B10: chr11:58422334:58423261:-|CDS|ENSG00000172365|control|control|control (ssRNA)
RNA: GGGAGUUCUACAGUCCGACGAUCACACACUAGUGAGGUGAUUCUGGUUUUUAUGUCAAGCUUUAAUAUCUUUUUUGUUCUUCUAGUUAUCUUUAUCUCCUACUUGUUCAUAUUCAUCACCAUCUUGAAGAUGCAUUCAGCUAACAACAGAGGAUUGAGCAUCA
B11: chr20:3933335:3933436:-|3pUTR|ENSG00000101236|msi1|total|mutant (ssRNA)
RNA: GGGAGUUCUACAGUCCGACGAUCUUACAACACCUGCUAUCAAAUCAUCUAAGCUGAAAACAUGAGAUGCGCUUGGAAAGGCCCCGUCAGAAGCCAUUUCCUCUUAUCAUUUCCCUCUCCUAUGCACCAGUAAGGCCCGUCCAGCAACAGAGGAUUGAGCAUCA
B12: chr7:103374401:103374592:-|CDS|ENSG00000170615|control|control|control (ssRNA)
RNA: GGGAGUUCUACAGUCCGACGAUCCCUGCCCUAUGGGAGCUGCUGUUCCACAGCAUUCAUGAUGCAGUUUUAGGCAGCCAACUUAGAGAGGCACUUGCUGAACAGGAAGCCUCGGCUCCCCCUUCCCAGGAGGACUUGGAGCCCCAACAGAGGAUUGAGCAUCA
B13: chr14:75134463:75134564:-|3pUTR|ENSG00000170348|msi1|FALSE|unique (ssRNA)
RNA: GGGAGUUCUACAGUCCGACGAUCCUGUUUGGACUAUGUUUUCUUUUCUUCUCCCACUUGCUCAGCAGCUUGGGCUUCCAUUCUAGUUCUUUUACCAAGAUUUUUGUGUGACCAUGUUGACUUCAUUUGGAUUGCCCUCUUUCACAACAGAGGAUUGAGCAUCA
B14: chr1:88684422:88684524:+|5pUTR|ENSG00000065243|unk|FALSE|unique (ssRNA)
RNA: GGGAGUUCUACAGUCCGACGAUCUCGAUGAACCGGACGGAAUAAGCCGCGCCUCCAGCAGGGGCUGCGCCUCCAUGAAUCCCUAGUUGUUUUUUUUUUUUUCUUUCUCUCCCCUCUCCUCACCCCCACCCCGAGCCCCGUCCCCAACAGAGGAUUGAGCAUCA
B15: chr17:58090057:58090109:+|3pUTR|ENSG00000264364|msi1_unk|FALSE|overlapping (ssRNA)
RNA: GGGAGUUCUACAGUCCGACGAUCGGGUAGGAUUAGCUUGAAUCUUUUUUUUCUUUACAUUUUUCUCCUGUCUGCUCCCUGCUUAGCCCUCAGUUUCCUCAUUCCUCUGGAGUUCUCUUAGAGCAGCCCCUGUUGUUAGUUGGCCAACAGAGGAUUGAGCAUCA
B16: chr1:180885099:180885158:+|3pUTR|ENSG00000143324|msi1_unk|FALSE|overlapping (ssRNA)
RNA: GGGAGUUCUACAGUCCGACGAUCAGCUGAAGCUAUGCCUUAUUAUGCAUCCACAUGUAUGGUCCCUGUAGCGUGACCUUUACUAGCUCUGAAUCAGAAGACAGAGCUAUUUCAGAGGCUCUGUGUGCCCUCACUAGAUAGUUUCAACAGAGGAUUGAGCAUCA
B17: chr11:134247321:134247422:+|3pUTR|ENSG00000151502|unk|FALSE|unique (ssRNA)
RNA: GGGAGUUCUACAGUCCGACGAUCCCUUUUCAGAGCAUGAGGUCAGGCUCUGUAUCCCUCCUUUUCCUAGCUGAUAUUCUAACUAGAAGCAUUUGUCAAUUCCUUUGCCUCCCAACUGACAACACACGUUCAUUUUCCAACCUUCAACAGAGGAUUGAGCAUCA
B18: chr16:87831719:87831834:-|3pUTR|ENSG00000103257|msi1_unk|total|mutant (ssRNA)
RNA: GGGAGUUCUACAGUCCGACGAUCCCUGCGUUUGGAGGCCCCUGGGCUCUCACCCAGUCCCCACCCGCCUGCAGAGAGGGAACCCGGGCACCCCUUGUUUCUGUUGUUCCCGUGAAUUUUUUUCGCUAUGGGAGGCAGCCGAGGCAACAGAGGAUUGAGCAUCA
B19: chr5:97028609:97028710:+|3pUTR|ENSG00000113441|msi1|FALSE|bound_elsewhere (ssRNA)
RNA: GGGAGUUCUACAGUCCGACGAUCUUGCAAAAGCCAAGGUAAAGCCAGGAUCGCUGCCAAGUUGUUUGCACUCUUUGGAGUUCUAGUUAGCUCAGGGCCUGACUGUAUUUUUCAUCCAUCUUUUCUGAAGUGUCUUUGGGCAGUCAACAGAGGAUUGAGCAUCA
B20: chr22:21921976:21922077:-|3pUTR|ENSG00000100034|msi1|FALSE|unique (ssRNA)
RNA: GGGAGUUCUACAGUCCGACGAUCGACUGCAGUGGGCUCGGAUAGGCCCAUUGAGGUUUUUAGAAAAGCAGGAUUUGUUUUGUUAGGGAGGCAUGAUUUUGGUGAGAUCUUUCUGGAAGAGUUUUCCGCCUCUUUGUGAUGCUGCAACAGAGGAUUGAGCAUCA
B21: chr1:88684422:88684524:+|5pUTR|ENSG00000065243|unk|total|mutant (ssRNA)
RNA: B14 RNA with U83C, A84C
B22: chr1:228494639:228494729:+|3pUTR|ENSG00000168159|msi1_unk|FALSE|overlapping (ssRNA)
RNA: GGGAGUUCUACAGUCCGACGAUCGCCAUCGUGUCUCAUCUUGCUGUUAUCUCUAGCUCUUUCCCUCCUCCCAUUUCCUUUAGUAGUUGAAUUUUGCAAAGCUUGUAGCAGUAGCUCAGUUGCCUGCAGCAUCCUUGUGUGUAGCAACAGAGGAUUGAGCAUCA
B23: chr11:64204363:64204470:+|3pUTR|ENSG00000168439|unk|FALSE|unique (ssRNA)
RNA: GGGAGUUCUACAGUCCGACGAUCGCCCUCGAGUUCCAUGUCUCUUUCCCCUGCCCCUAGUUGCUGUCUCGGCUGCUCUCCCAUAGUUGGUUUUUUUUUUAUUUGGGGCAGUGGGCAUGUUAUGGGGAGGGGAGGGGGUUCUUCCAACAGAGGAUUGAGCAUCA
B24: chr8:100258838:100258944:-|CDS|ENSG00000034677|unk|FALSE|unique (ssRNA)
RNA: GGGAGUUCUACAGUCCGACGAUCAGUGAAUUUGAGGCUCCAUCCCUCAGUGACAGUAUGCCUUCUGUAGCAGAUUCUCACUCUAGUCAUUUUUCUGAAUUUAGUUGUUCUGACCUAGAAAGCAUGAAAACUUCUUGUAGUCAUCAACAGAGGAUUGAGCAUCA

Each binder was assayed against T1, UNK ZnF1-6 (called full-length) (assay: nsRBNS (natural sequence RNA bind-n-seq); RBNS binding buffer (assumed for nsRBNS): 25 mM Tris pH 7.5, 150 mM KCl, 3 mM MgCl2, 0.01% Triton X-100, 500 ug/ml BSA, 20 U/ml SUPERase-In, 4 C; UNK is unkempt and MSI1 is Musashi-1; names of the RNAs are library labels; protein concentration not given here; high values mean tight binding).

Point of comparison: B22, binding signal 14.7 enrichment R. Against it:
- B1 — lower, 0.636 enrichment R
- B2 — lower, 1.12 enrichment R
- B3 — lower, 0.642 enrichment R
- B4 — lower, 0.3 enrichment R
- B5 — lower, 6.55 enrichment R
- B6 — lower, 10.6 enrichment R
- B7 — lower, 0.773 enrichment R
- B8 — lower, 3.33 enrichment R
- B9 — higher, 15.6 enrichment R
- B10 — lower, 12.5 enrichment R
- B11 — lower, 0.525 enrichment R
- B12 — lower, 0.733 enrichment R
- B13 — lower, 0.995 enrichment R
- B14 — higher, 39 enrichment R
- B15 — lower, 4.34 enrichment R
- B16 — lower, 2.64 enrichment R
- B17 — lower, 2.72 enrichment R
- B18 — lower, 0.698 enrichment R
- B19 — lower, 0.475 enrichment R
- B20 — lower, 0.813 enrichment R
- B21 — lower, 3.43 enrichment R
- B23 — higher, 20.5 enrichment R
- B24 — lower, 13.2 enrichment R
